Measured values published in PMC5540273 (PLoS ONE, 2017).

system: STK39; conditions: concentration: 1 μM, replicates: in singlicate; n = 1
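Note: KINOMEscan kinase panel screen.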

| Structure (SMILES) | %Inh [%] |
| --- | --- |
| CC(C)(C)c1ccc(C(=O)Nc2cn3cc(Cl)ccc3n2)cc1 | 0 |
| O=c1cc(N2CCOCC2)nc2n(Cc3cccc(Cl)c3Cl)ccn12 [GSK2286295] | 0 |
| CCCc1ccc(S(=O)(=O)NC2CCN(c3ccnc(Nc4ccc(F)cc4)n3)C2)cc1 (stereo not drawn) [GSK1379715] | 13 |
| O=S(=O)(c1ccc(-c2ccnc3[nH]ccc23)cc1)N1CCCC1 [GSK846226] | 0 |
| COc1ccc(C2=C(Nc3cccc(C(=O)O)c3)C(=O)NC2=O)cc1 [SB-390765] | 0 |

system: SYK; conditions: concentration: 1 μM, replicates: in singlicate; n = 1

| Structure (SMILES) | %Inh [%] |
| --- | --- |
| Cl.c1ccc(-c2n[nH]cc2-c2ccnc(-c3ccc(CN4CCOCC4)cc3)c2)nc1 [GW776245] | 16 |
| Cc1nnc(-c2ccc3occ(-c4ccc(S(C)=O)cc4)c3c2)[nH]1 (stereo not drawn) | 0 |
| Cn1ccc2ncnc(Oc3ccc(Nc4nc5ccccc5[nH]4)cc3)c21 | 0 |
| COc1cc2ncn(-c3cc(OCC4CCCO4)c(C(N)=O)s3)c2cc1OC (stereo not drawn) [GSK204607] | 12 |
| Cc1cccc(-c2nc(-c3ccc(S(C)(=O)=O)cc3)sc2-c2ccnc(NCCc3ccccc3)c2)c1 | 0 |
| COC(=O)c1c(-c2ccccc2)c2cc(C(=O)O)ccc2c(=O)n1Cc1ccccc1 | 0 |
| Cl.Oc1ccc(-c2nc(-c3ccccc3)[nH]c2-c2ccncc2)cc1 [SB-428218] | 24 |
| CC(=O)Nc1nc2cnc(Nc3cc(NC(=O)c4cccc(CCC#N)c4)ccc3C)nc2s1 | 15 |
| O=C(Nc1n[nH]c2nc(-c3nccs3)c(Br)cc12)C1CCCC1 [SB-742609] | 20 |
| CCn1c(-c2ccccn2)nc2cnccc21 [SB-736398] | 0 |
| NC(=O)c1nnc2ccccc2c1N | 1 |
| COc1ccc(Nc2nccc(NCCNC(=O)Nc3ccccc3F)n2)cc1 [GSK1379901] | 32 |
| Cc1cc(N2Cc3ccccc3C2)nc(Nc2ccc(S(=O)(=O)N3CCOCC3)cc2)n1.Cl [GSK1669917] | 35 |
| CC1=C(C(=O)Nc2cc3cn[nH]c3cc2F)C(c2ccc(C(F)(F)F)cc2)CC(=O)N1 (stereo not drawn) [GSK429286] | 4 |
| COC(=O)c1c(-c2ccccc2)c2cc(OC)ccc2c(=O)n1Cc1ccccc1 | 0 |
| O=C(O)COc1ncnc2cc(-c3ccc4[nH]ncc4c3)sc12 | 0 |
| Nc1nc(-c2nccs2)c(-c2ccnc3ccccc23)s1 [GW693542] | 24 |

| Structure (SMILES) | %Inh [%] |
| --- | --- |
| Cn1cncc1-c1ccc2ncnc(Nc3ccc(OCc4ccccc4)cc3)c2c1 [GW320571] | 0 |
| O=C(Nc1ccc2c(c1)OCO2)NC1CCN(c2ccnc(Nc3ccc(F)cc3)n2)C1 (stereo not drawn) [GSK1379724] | 16 |
| Cc1ccccc1-n1cnc2c(N)ncnc21 [SKF-97510] | 100 |
| Cn1ccc2ncnc(Oc3ccc(NC(=O)Nc4ccccc4)cc3)c21 | 12 |
| O=C1NC(=O)C(N2CCc3ccccc32)=C1c1ccccc1Cl [SB-373598] | 48 |
| O=C(Nc1ccccc1)Nc1cccc(Oc2ccc3nccn3n2)c1 | 12 |
| Nc1ncnc2[nH]c(-c3ccccc3)nc12 [AH5015] | 10 |
| CS(=O)(=O)c1ccc(-c2c(-c3ncn[nH]3)sc(N3CCOCC3)c2C#N)cc1 | 23 |
| Cc1c(O)cccc1Nc1ccnc2ccc(C(F)(F)F)cc12.Cl [GW466413] | 0 |
| CS(=O)(=O)c1ccc(-c2nc3n(c2-c2ccncc2)CCC3)cc1 [SKF-105942] | 11 |
| Cc1cc(NCC(c2ccccc2)c2ccccc2)nc(NCc2ccc(C(F)(F)F)cc2)n1 [GW497681] | 0 |
| Cl.NC(=O)c1cccc(Nc2nccc(Nc3ccc(Oc4cccc(Cl)c4)c(Cl)c3)n2)c1 [GW659008] | 1 |
| CC(C)(C)c1ccc(C(=O)Nc2cn3cc(Cl)ccc3n2)cc1 | 17 |
| O=c1cc(N2CCOCC2)nc2n(Cc3cccc(Cl)c3Cl)ccn12 [GSK2286295] | 32 |
| CCCc1ccc(S(=O)(=O)NC2CCN(c3ccnc(Nc4ccc(F)cc4)n3)C2)cc1 (stereo not drawn) [GSK1379715] | 0 |
| O=S(=O)(c1ccc(-c2ccnc3[nH]ccc23)cc1)N1CCCC1 [GSK846226] | 13 |
| COc1ccc(C2=C(Nc3cccc(C(=O)O)c3)C(=O)NC2=O)cc1 [SB-390765] | 25 |
